The target in assay [1] is CCAAT/enhancer-binding protein beta (Homo sapiens) (UniProt P17676). Kind of assay: ATG_C_EBP_CIS: Attagene CIS-FACTORIAL HepG2 Assay for human CCAAT/Enhancer Binding Protein (C/EBP) beta (AID 2282927). The settings on record: HepG2 Attagene cis-factorial transcription factor reporter; actives raise or lower the signal. A digest of the protocol:
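Transiently transfected HepG2 (MRTU library, endogenous TF-driven promoters); 24 h dosing; total RNA → oligo(dT) RT → PCR → 6-FAM primer extension → HpaI digest → CE; fit bidirectionally vs DMSO.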

The nature of assay [2]: ATG_CMV_CIS: Attagene CIS-FACTORIAL HepG2 Assay for human CMV (Internal Marker) (AID 2282928).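 Also: endpoint acts as a background internal control marker rather than a target.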 The settings on record: HepG2 CMV promoter reporter, transcription factor profiling; actives raise or lower the signal. The gist of the method:
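Fluorescence intensity of RT-PCR-derived reporter fragments, resolved by capillary electrophoresis, gives the signal. HepG2 liver cells bearing transfected cis-element reporters were treated 24 h; activity in either direction was fit relative to DMSO-treated controls.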

A short description of assay [3]: ATG_DR4_LXR_CIS: Attagene CIS-FACTORIAL HepG2 Assay for human Liver X Receptor (LXR), DR4 submotif (AID 2282929). As to conditions: HepG2 Attagene DR4 cis-reporter, mRNA transcription; actives raise or lower the signal. The gist of the method:
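HepG2, transient MRTU transfection, cis-element (DR4) promoter; 24 h compound exposure; total RNA → oligo(dT) RT → PCR → 6-FAM primer extension → HpaI cut → CE. Gain/loss vs DMSO, bidirectional fit.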

Assay [4] is described as follows: ATG_AP_1_CIS: Attagene CIS-FACTORIAL HepG2 Assay for human Activator Protein 1 (AP-1) (AID 2282931). As to conditions: HepG2 Attagene cis-factorial AP-1 reporter mRNA; actives raise or lower the signal. A digest of the protocol:
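Transient MRTU transfection of HepG2 → 24 h chemical treatment → RNA isolation, RT-PCR, 6-FAM labelling, HpaI digest → capillary electrophoresis. Fit: bidirectional, DMSO negative control.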

Assay [5] in a line: ATG_AP_2_CIS: Attagene CIS-FACTORIAL HepG2 Assay for human Activator Protein 2 (AP-2) (AID 2282932). As to conditions: HepG2 AP-2 cis-reporter, Attagene transcription factor profiling; actives raise or lower the signal. A digest of the protocol: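 Read-out: fluorescent reporter mRNA via RT-PCR and capillary electrophoresis, 24 h post-dose in transiently transfected HepG2. Endogenous factors drive cis-promoter reporters; gain or loss of signal fitted bidirectionally against DMSO.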

Assay [6] is described as follows: ATG_BRE_CIS: Attagene CIS-FACTORIAL HepG2 Assay for human Bone Morphogenetic Protein (BMP) Response Element (BRE) (AID 2282933). The settings on record: HepG2 BMP response element reporter, Attagene transcription factor profiling; actives raise or lower the signal. The gist of the method: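 Endogenous transcription factor activity read in transiently transfected HepG2 cells after 24 h chemical exposure. Bidirectional curve fitting against DMSO; readout is reporter transcript level by RT-PCR with capillary electrophoresis of labelled products.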

Assay [7] has as its target Retinoic acid receptor alpha (Homo sapiens) (UniProt P10276). The assay is described as follows: ATG_DR5_RAR_CIS: Attagene CIS-FACTORIAL HepG2 Assay for human Retinoic Acid Receptor Alpha (RARE), DR5 submotif (AID 2282934). As to conditions: HepG2 Attagene cis-factorial RARE DR5 reporter, mRNA; actives raise or lower the signal. A digest of the protocol: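 Read-out: DR5-driven reporter transcript measured by RT-PCR, 6-FAM primer extension, HpaI digest and capillary electrophoresis. Human HepG2 liver cells carry transiently transfected cis-element reporter constructs; dosing lasts 24 h. Gain or loss of signal fitted against DMSO baseline.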

In assay [8] the target is Transcription factor E2F1 (Homo sapiens) (UniProt Q01094). Kind of assay: ATG_E2F_CIS: Attagene CIS-FACTORIAL HepG2 Assay for human E2F Transcription Factor 1 (AID 2282935). As to conditions: HepG2 Attagene cis-reporter, E2F reporter RNA transcripts; actives raise or lower the signal. The gist of the method: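 Transient MRTU transfection of HepG2; 24 h compound exposure; RNA → oligo(dT) RT → PCR → FAM label → HpaI cut → CE fluorescence. Gain/loss of signal fit against DMSO.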

Assay [9] is described as follows: ATG_M_61_CIS: Attagene CIS-FACTORIAL HepG2 Assay for M61 Transcription Factor (Internal Marker) (AID 2282937). The settings on record: HepG2 Attagene CIS-FACTORIAL M61 internal marker reporter; actives raise or lower the signal. A digest of the protocol:
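Human liver HepG2, transient MRTU transfection (cis promoter elements), 24 h compound. Total RNA → oligo(dT) RT → PCR → FAM label → HpaI → CE. Internal background marker; bidirectional fitting, DMSO = baseline.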

Assay [10] can be described thus: ATG_EGR_CIS: Attagene CIS-FACTORIAL HepG2 Assay for human Early Growth Response 1 (EGR1) (AID 2282938). The settings on record: HepG2 Attagene CIS-FACTORIAL EGR reporter mRNA; actives raise or lower the signal. The gist of the method: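 Transient transfection of human HepG2 with multiple cis-regulated reporter units, chemical exposure 24 h, total RNA isolated. Reverse transcription, PCR, fluorescent labelling and capillary electrophoresis quantify reporter transcripts; activity fitted bidirectionally against DMSO.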

A short description of assay [11]: ATG_M_19_CIS: Attagene CIS-FACTORIAL HepG2 Assay for M19 Transcription Factor (Internal Marker) (AID 2282939). The settings on record: HepG2 Attagene CIS-FACTORIAL M19 internal marker reporter; actives raise or lower the signal. The gist of the method: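 Internal marker readout, fitted in both directions against DMSO, from HepG2 cells carrying transfected cis-element reporter constructs; RT-PCR and capillary electrophoresis of reporter mRNA after 24 h exposure.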

Assay [12] is described as follows: ATG_ERE_CIS: Attagene CIS-FACTORIAL HepG2 Assay for Estrogen Response Element (ERE) (AID 2282940). As to conditions: HepG2 ERE cis-reporter, Attagene RNA transcript; actives raise or lower the signal. A digest of the protocol: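 After 24 h compound treatment, RNA from transfected HepG2 cells was reverse-transcribed, reporter cDNA PCR-amplified, FAM-labelled, HpaI-cut and resolved by capillary electrophoresis. ERE-driven cis reporter transcripts reflect endogenous factors; gain or loss scored against DMSO.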

The nature of assay [13]: ATG_Ets_CIS: Attagene CIS-FACTORIAL HepG2 Assay for human Erythroblast Transformation Specific (ETS) (AID 2282941). As to conditions: HepG2 ETS cis-reporter transcription, actives raise or lower the signal. The gist of the method:
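Multiplexed reporter transcript profiling: HepG2, 24 h treatment, total RNA to cDNA, PCR, 6-FAM labelling, HpaI cut, capillary electrophoresis. Gain- or loss-of-signal fitted against DMSO.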

The target of assay [14] is Hepatocyte nuclear factor 3-beta (Homo sapiens) (UniProt Q9Y261). The assay is described as follows: ATG_FoxA2_CIS: Attagene CIS-FACTORIAL HepG2 Assay for human Forkhead box A2 (FOXA2) (AID 2282942). As to conditions: HepG2 cis-reporter transcription factor activity, 24 h; actives raise or lower the signal. A digest of the protocol: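 Transient MRTU transfection of HepG2 liver cells; 24 h treatment; total RNA → oligo(dT) RT → PCR → FAM primer extension → HpaI cut → CE. Bidirectional fit vs DMSO.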

A short description of assay [15]: ATG_FoxO_CIS: Attagene CIS-FACTORIAL HepG2 Assay for human Forkhead box O (FoxO) (AID 2282943). As to conditions: HepG2 Attagene cis-reporter, FoxO element, mRNA; actives raise or lower the signal. The gist of the method: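 Read-out: fluorescence of 6-FAM-labelled reporter cDNA fragments resolved by capillary electrophoresis. Transiently transfected HepG2 cells were dosed for 24 h; activity fitted in both directions relative to DMSO controls.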

The nature of assay [16]: ATG_GATA_CIS: Attagene CIS-FACTORIAL HepG2 Assay for human GATA Binding Protein (AID 2282944). The settings on record: HepG2 GATA cis-element reporter, Attagene multiplex mRNA; actives raise or lower the signal. The gist of the method:
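Reporter transcripts from a GATA cis-regulated unit, among multiplexed reporters in transfected HepG2 cells, were measured by RT-PCR with capillary electrophoresis after 24 h dosing. Induction or loss scored relative to DMSO.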

The nature of assay [17]: ATG_GLI_CIS: Attagene CIS-FACTORIAL HepG2 Assay for human Zinc Finger Protein GLI1 (AID 2282945). The settings on record: HepG2, Attagene cis-factorial reporter mRNA, GLI element; actives raise or lower the signal. A digest of the protocol: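 Transiently transfected HepG2 cells report endogenous transcription factor activity via cis-element-driven reporter units. After 24 h compound exposure, reporter mRNA was measured by RT-PCR with capillary electrophoresis; bidirectional fitting against DMSO baseline.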

The nature of assay [18]: ATG_E_Box_CIS: Attagene CIS-FACTORIAL HepG2 Assay for human Enhancer Box (E-box) (AID 2282936). As to conditions: HepG2 E-box cis-reporter transcription, actives raise or lower the signal. A digest of the protocol:
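Transiently transfected HepG2, endogenous TF-driven reporters, 24 h dosing. Readout: RT-PCR plus capillary electrophoresis of fluorescent reporter fragments. Gain or loss of signal fitted bidirectionally against DMSO baseline.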

Assay [19] concerns the target Bile acid receptor (Homo sapiens) (UniProt Q96RI1). Kind of assay: ATG_IR1_CIS: Attagene CIS-FACTORIAL HepG2 Assay for human Nuclear Receptor Subfamily 1 Group H Member 4 (NR1H4), IR1 submotif (AID 2282946). The settings on record: IR1 reporter transcription, actives raise or lower the signal. The gist of the method: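 Fluorescence of capillary-separated, HpaI-digested RT-PCR reporter products gave IR1-element mRNA induction in HepG2 cells 24 h after dosing. Endogenous transcription factors drove the cis-regulated reporters; activity was fitted bidirectionally against DMSO.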

Values joined by “and” are separate entries in the source; they are usually repeats but may differ in a detail not shown here. Identical values can stand only once. Some structures have more than one record in an assay (separate samples or runs), and their calls can disagree. Active and inactive are the calls of the source. The calls were made as follows: active = hit-call score of the fitted dose curve at least 0.9, where 1 is the maximum; inactive = score below 0.9.

Drawing on PubChem BioAssay (EPA / NIEHS), this text covers AC50 and outcome for 2 molecules.

The AC50 is the concentration at which the activity in the assay is half-maximal.

Retinoic acid receptor alpha (Homo sapiens), sequence (P10276 whole entry, looked up): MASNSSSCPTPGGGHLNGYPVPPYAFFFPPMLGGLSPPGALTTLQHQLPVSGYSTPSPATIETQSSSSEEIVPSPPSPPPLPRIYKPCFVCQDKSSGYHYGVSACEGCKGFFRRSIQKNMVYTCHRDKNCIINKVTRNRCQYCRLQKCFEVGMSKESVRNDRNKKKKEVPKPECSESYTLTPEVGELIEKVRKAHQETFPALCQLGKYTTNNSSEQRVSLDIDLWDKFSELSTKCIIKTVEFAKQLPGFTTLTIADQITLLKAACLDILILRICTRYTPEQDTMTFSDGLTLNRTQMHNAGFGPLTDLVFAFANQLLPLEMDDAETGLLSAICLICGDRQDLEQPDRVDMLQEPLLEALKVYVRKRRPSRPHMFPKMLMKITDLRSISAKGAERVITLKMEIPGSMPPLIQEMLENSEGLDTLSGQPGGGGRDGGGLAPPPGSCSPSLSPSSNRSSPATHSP
Transcription factor E2F1 (Homo sapiens), sequence (Q01094 whole entry, looked up): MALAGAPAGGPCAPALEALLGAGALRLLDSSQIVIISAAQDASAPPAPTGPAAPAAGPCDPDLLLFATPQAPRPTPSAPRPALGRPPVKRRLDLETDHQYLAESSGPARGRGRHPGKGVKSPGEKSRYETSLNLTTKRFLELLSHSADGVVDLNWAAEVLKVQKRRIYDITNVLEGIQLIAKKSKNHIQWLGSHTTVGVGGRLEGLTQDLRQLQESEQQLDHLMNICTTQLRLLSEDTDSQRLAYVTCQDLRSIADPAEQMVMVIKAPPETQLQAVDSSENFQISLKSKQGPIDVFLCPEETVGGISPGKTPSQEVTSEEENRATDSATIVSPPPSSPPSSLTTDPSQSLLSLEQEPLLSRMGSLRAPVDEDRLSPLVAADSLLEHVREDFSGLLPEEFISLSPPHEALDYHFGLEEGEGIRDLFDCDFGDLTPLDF
Hepatocyte nuclear factor 3-beta (Homo sapiens), sequence (Q9Y261 whole entry, looked up): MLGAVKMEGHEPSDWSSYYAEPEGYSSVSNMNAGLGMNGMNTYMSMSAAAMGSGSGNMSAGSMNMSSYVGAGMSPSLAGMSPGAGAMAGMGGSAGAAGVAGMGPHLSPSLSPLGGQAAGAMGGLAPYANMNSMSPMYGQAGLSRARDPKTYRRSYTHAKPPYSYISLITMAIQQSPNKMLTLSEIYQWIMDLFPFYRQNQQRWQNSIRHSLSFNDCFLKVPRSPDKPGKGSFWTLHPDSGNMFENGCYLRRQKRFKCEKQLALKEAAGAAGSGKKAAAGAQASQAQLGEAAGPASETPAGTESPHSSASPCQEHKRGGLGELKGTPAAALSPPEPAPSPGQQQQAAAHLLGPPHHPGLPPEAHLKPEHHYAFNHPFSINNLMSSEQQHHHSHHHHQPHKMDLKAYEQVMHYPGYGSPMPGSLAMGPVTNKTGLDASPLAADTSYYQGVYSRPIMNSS
CCAAT/enhancer-binding protein beta (Homo sapiens), sequence (P17676 whole entry, looked up): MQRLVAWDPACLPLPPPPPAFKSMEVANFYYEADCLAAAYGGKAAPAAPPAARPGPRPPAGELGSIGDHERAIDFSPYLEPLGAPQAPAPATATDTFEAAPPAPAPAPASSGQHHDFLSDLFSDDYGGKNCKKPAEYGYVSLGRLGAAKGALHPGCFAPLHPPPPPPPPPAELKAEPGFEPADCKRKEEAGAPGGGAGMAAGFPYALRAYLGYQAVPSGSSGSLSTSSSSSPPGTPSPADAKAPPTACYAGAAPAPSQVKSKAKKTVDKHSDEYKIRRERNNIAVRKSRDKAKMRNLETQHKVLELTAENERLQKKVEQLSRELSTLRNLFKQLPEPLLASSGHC
Bile acid receptor (Homo sapiens), sequence (Q96RI1 whole entry, looked up): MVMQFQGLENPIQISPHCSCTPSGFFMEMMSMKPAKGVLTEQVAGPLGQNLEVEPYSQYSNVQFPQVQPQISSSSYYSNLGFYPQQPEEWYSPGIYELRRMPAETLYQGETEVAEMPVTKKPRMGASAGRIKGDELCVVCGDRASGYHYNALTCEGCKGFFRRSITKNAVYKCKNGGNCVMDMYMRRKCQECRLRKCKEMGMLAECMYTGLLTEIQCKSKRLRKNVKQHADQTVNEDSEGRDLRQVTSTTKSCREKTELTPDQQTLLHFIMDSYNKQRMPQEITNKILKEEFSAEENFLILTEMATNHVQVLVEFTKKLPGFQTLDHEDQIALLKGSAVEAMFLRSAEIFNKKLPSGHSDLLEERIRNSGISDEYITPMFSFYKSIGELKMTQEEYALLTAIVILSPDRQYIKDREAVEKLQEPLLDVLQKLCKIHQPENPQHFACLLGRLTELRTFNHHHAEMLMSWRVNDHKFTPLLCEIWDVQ

`CC(=O)[C@H]1CC[C@H]2[C@@H]3CCC4=CC(=O)CC[C@]4(C)[C@H]3CC[C@]12C`: the AC50 was 115 µM (active) in [1]; 160 µM (active) in assay [2]; 8.67 µM (active) in assay [3]; 33.4 µM (active) and 170 µM (active) in [4]; 33.4 µM (active) and 24.3 µM (active) and 33.7 µM (active) in assay [6]; 68.4 µM (active) in [8]. The half-maximal activity concentration (AC50) in [10] is 22.6 µM (active) and 50.7 µM (active) and 26.7 µM (active); in assay [12], 1.27 µM (active) [middle of 4 runs]; in assay [15] it was 154 µM (active); in [16], 152 µM (active). The result in [1], in assay [2], in assay [3], in assay [4], in assay [5] and in assay [7] was inactive. Further, the call in [8], in assay [9], in assay [10], in assay [11], in assay [13] and in assay [14] was inactive. Besides, the molecule was called inactive in [15], in [16] and in [17].
Take `COc1nc(C)nc(NC(=O)NS(=O)(=O)c2ccccc2OCCCl)n1`: the result in assay [1], in assay [2], in [3], in assay [4], in [6] and in assay [7] was inactive. Moreover, the outcome in assay [8], in assay [18], in assay [9], in assay [10], in assay [11] and in [12] was inactive. The molecule was classed as inactive in assay [13], in assay [14], in assay [15], in [16], in [17] and in [19]. Also, the AC50 was 9.13 µM (active) in assay [3] and 8.66 µM (active) in [19].
